# Experimental data from PubChem BioAssay AID504332 (National Center for Advancing Translational Sciences (NCATS), 2011).
# The campaign covered roughly 350,000 compounds. About 31,000 (8.9%) were called active. A call without a number means that no potency is given here. Another 15% or so got no clear call; they are omitted. Only a selection was taken, and actives are over-represented in it overall. Values without a mark were called inactive. Calls follow the shape of the dose curve; as a rule, active = well fitted inhibition curve with a large enough effect; inconclusive = small, poorly fitted or top-dose-only effect; inactive = no such curve, though single readings can be large or run the other way.
# Target: Histone-lysine N-methyltransferase EHMT2 (Homo sapiens) (UniProt Q96KQ7)
# Sequence (Q96KQ7 913-1193 limits assumed): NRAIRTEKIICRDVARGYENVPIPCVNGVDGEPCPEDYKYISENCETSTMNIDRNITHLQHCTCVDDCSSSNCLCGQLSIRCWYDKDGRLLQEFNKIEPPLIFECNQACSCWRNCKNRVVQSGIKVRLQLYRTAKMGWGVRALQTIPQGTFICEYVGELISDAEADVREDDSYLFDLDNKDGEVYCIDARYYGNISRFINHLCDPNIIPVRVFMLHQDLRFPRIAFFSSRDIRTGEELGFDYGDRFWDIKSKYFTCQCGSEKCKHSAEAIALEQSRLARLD
# Experiment: qHTS Assay for Inhibitors of Histone Lysine Methyltransferase G9a; also: nearly all actives have a fitted effect of over 75% in size
# Settings: G9a H3K9 monomethylation, AlphaScreen, 2 h; series mostly up to 59 µM
# Summary of the method: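 Readings reflect AlphaScreen signal from monomethyl-H3K9 antibody detection. HMT at 20 nM; substrate b-H3K9 500 nM; cofactor SAM 20 uM; 2 h RT reaction; compounds tested as titrations in qHTS with 15 min preincubation.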
# Potency is read from the fitted curve at half-maximal effect.
Compound,Potency,"activity, negative = inhibition"
COc1ccc(C(=O)CSc2nnc(COc3ccccc3)n2Cc2ccco2)cc1,50.1 µM (active),–
O=C(OCC(=O)c1c[nH]c2ccccc12)c1cccc(O)c1,inactive,–
CCC(=O)N1CCc2cc(Br)cc(S(=O)(=O)CCC(=O)N3CCN(c4ccc(F)cc4)CC3)c21,inactive,–
CC(C)c1ccc(C2C(C#N)=C(N)Oc3c2oc(CO)cc3=O)cc1 (configuration not stated),inactive,–
O=C(Nc1cc2c3c(c1)C1CCCC1CN3CC1CCCC21)c1ccc([N+](=O)[O-])cc1 (configuration not stated),10 µM (active),–
CCCCOc1ccc(NC(=O)c2cc3c(n(-c4ccc(Cl)cc4)c2=O)CCCC3=O)cc1,inactive,–
O=C(Nc1ccc2c(c1)nc1n2CCCCC1)c1cc(S(=O)(=O)N2CCOCC2)ccc1Cl,–,14.4% [at 102 µM]
Cc1ccc(S(=O)(=O)CCC(=O)Nc2nnc(CC(C)C)s2)cc1,–,8.95% [at 102 µM]
O=C(Nc1cc(Cl)cc(Cl)c1)C(NCCCO)c1ccccc1 (configuration not stated),inactive,–
Cc1ccc(C2C3=C(Nc4[nH]n(-c5ccccc5)c(=O)c42)c2ccccc2C3=O)cc1 (configuration not stated),3.16 µM (active),–
Cc1ccc2c(c1)-c1c(cnn1CC(=O)Nc1ccccc1C#N)CO2,inactive,–
Cc1cc(OCCN2CCCC2)ccc1C(C)C,8.91 µM (active),–
N#CCCN(C(=O)COC(=O)C1CCN(c2ccc(C(F)(F)F)cn2)CC1)c1ccc(F)cc1,inactive,–
CCOc1cc(/C=C(\C#N)C(=O)Nc2ccccc2C)ccc1OCc1cc(=O)n2nc(CC)sc2n1,inactive,–
COc1ccc(NC(=O)CCNS(=O)(=O)c2ccc3c(c2)c(=O)n(C)c(=O)n3C)cc1OC,inactive,–
Cc1ccc(-c2nnc(Nc3ccc(OCC(N)=O)cc3)c3ccccc23)cc1S(=O)(=O)NCC1CCCO1 (configuration not stated),inactive,–
CC(=O)Nc1cccc(NC(=O)c2c(-c3ccccc3)noc2C)c1,–,10.1% [at 12.7 µM]
COc1ccc(OC)c(-c2csc(-c3c(N)c(C(=O)c4ccccc4)n4ccccc34)n2)c1,inactive,–
CCc1nccn1S(=O)(=O)c1cc(Br)ccc1Br,inactive,–
CCOc1ccccc1NC(=O)Cn1c(=O)n(Cc2ccccc2)c(=O)c2c(C)c(C(=O)N(C)C)sc21,inactive,–
CCN(C(=O)Cn1c(=O)nc(-c2ccccc2)c2cc(Cl)ccc21)c1cccc(C)c1,inactive,–

Compound,Potency,"activity, negative = inhibition"
CSC1=N/C(=C\C=C\c2cccs2)C(=O)S1,7.94 µM (active),–
CCN(CC)CCn1c2c(c(SCC(=O)Nc3ccc(C(C)C)cc3)nc1=O)CCC2,inactive,–
C[C@H](NC(=O)[C@@H]1Cc2ccccc2CN1C(=O)OC(C)(C)C)C(=O)NC1CCCC1,–,19.8% [at 102 µM]
Cc1ccc(C2=NN(C(=O)CSc3nc(N)cc(N)n3)C(c3ccco3)C2)cc1 (configuration not stated),50.1 µM (active),–
O=C(Nc1ccc(N2CCN(C(=O)c3ccccc3)CC2)c(Cl)c1)c1cccnc1,inactive,–
COc1ccc(NC(=O)CSC2=Nc3ccccc3C3=NC(CC(=O)NCc4ccccc4OC)C(=O)N23)cc1Cl (configuration not stated),inactive,–
COc1ccccc1-c1cc(C(F)(F)F)nc(S(=O)(=O)CCCC(=O)Nc2ccc(F)cc2F)n1,inactive,–
CCCCN(C)CCCNC(=O)CN1N=C(c2ccc(OC)cc2)CCC1=O,inactive,–
O=C(CSc1ccc(-c2ccccn2)nn1)Nc1ccccc1,inactive,–
O=C(NCCN1CCN(C(=O)c2cccc([N+](=O)[O-])c2)CC1)C(=O)NCc1ccc(Cl)cc1,inactive,–
C=CCn1c(-c2sc(-c3ccccc3)nc2C)n[nH]c1=S,3.16 µM (active),–
Cc1ccc(CNC(=O)C2(C(F)(F)F)C/C(=C\Cc3ccccc3)CCCO2)o1 (configuration not stated),28.2 µM (active),–
COC(=O)Cc1ccc(OCC(=O)NC2CCCC2)cc1,inactive,–
Cc1ccc(OCCC(=O)OCC(=O)N2c3ccccc3NC(=O)C2(C)C)cc1,inactive,–
CCn1c(C)c(C)c2cc(C(=O)N3CCN(c4cccc(C)c4C)CC3)ccc21,39.8 µM (active),–
O=C(N/N=C/c1ccoc1)c1ccc(Cl)cc1Cl,–,19.8% [at 102 µM]
CCCOc1ccc(C(=O)NCCc2ccccc2)cc1,inactive,–
COc1ccc(CC(=O)NCCc2sc3nc(-c4ccc(OC)cc4)nn3c2C)cc1,inactive,–
CCOC(=O)CSc1ncc(-c2cccc(Cl)c2)cn1,inactive,–
CCC(=O)N1CCc2cc(CNC(=O)Nc3ccccc3Cl)ccc21,inactive,–
Cc1ccsc1-c1cc(C(=O)O)c2c(ccc3ccccc32)n1,inactive,–

Compound,Potency,"activity, negative = inhibition"
COc1cccc(NC(=O)CN(C)CC(=O)Nc2ccc3c(c2)CCC3)c1,–,-6.51% [at 102 µM]
Cc1nn(C(C)C(=O)NCCC2=CCCCC2)c(=O)c2nn(-c3ccccc3)c(C)c12 (configuration not stated),inactive,–
Cc1cccc(C(=O)N2CCc3c([nH]c4ccccc34)C2CC(C)C)n1 (configuration not stated),inactive,–
CC1(c2ccccc2)NC(=O)N(CC(=O)Nc2cc(Cl)ccc2N2CCOCC2)C1=O (configuration not stated),–,22.3% [at 0.501 µM]
CCOc1ccccc1NC(=O)C1=C(C)Nc2ncnn2C1c1ccc(NC(C)=O)cc1 (configuration not stated),inactive,–
Cc1cccc(N2C(=O)CC(SC(N)=Nc3ccccc3)C2=O)c1 (configuration not stated),–,-5.18% [at 102 µM]
Cc1ccc2c(c1)N(CC(=O)NCCc1ccc(Cl)cc1)C(=O)c1cccnc1O2,inactive,–
COc1ccc(N(C)C(=O)C2CCN(S(=O)(=O)c3cc(Br)cc4c3N(C(C)=O)CC4)CC2)cc1,inactive,–
O=C(CN1C(=O)CCC1=O)Nc1ccc(S(=O)(=O)N2CCOCC2)cc1,inactive,–
Cc1cc(C(C)(C)C)cc(C)c1N,inactive,–
Cc1nnc(NCCO)c2ccccc12,inactive,–
CCN(CC)c1nn2c(=O)c(C(=O)NCCc3ccccc3)cnc2s1,inactive,–
COc1ccc(NC(=O)CC2SC(N3CCCCC3)=NC2=O)cc1OC (configuration not stated),–,29.8% [at 12.7 µM]
CCN1CCN(C2CCCCC2NS(=O)(=O)c2ccc(Cl)cc2)CC1 (configuration not stated),inactive,–
COc1ccc(S(=O)(=O)N2CCSCC2)cc1,–,1.31% [at 102 µM]
COc1ccc(S(=O)(=O)c2c[nH]c(=S)[nH]c2=O)cc1Cl,79.4 µM (active),–
CCOC(=O)C1CCCN(CC(=O)Nc2cc(C)c3c(=O)oc4ccccc4c3n2)C1 (configuration not stated),inactive,–
C[C@H](NC(=O)c1ccccc1)C(=O)OCC(=O)c1c[nH]c2ccccc12,inactive,–
O=C(COC(=O)c1cc(=O)[nH]c2ccccc12)NCc1cccc(Cl)c1,–,1.96% [at 12.7 µM]
CCOCCCNC(=O)C(NC(=O)CNC(=O)c1ccccc1)c1ccc(OC)cc1 (configuration not stated),15.8 µM (active),–
